Shiga inhibitor: A qHTS for Small Molecule Inhibitors of Shiga Toxin. Vero cells, Shiga toxin protein synthesis inhibition reporter. inhibition, % at 38.7 µM. 290,000 compounds, 9.2% hits. AID 2315, 2010; in the data active = inhibition mostly above about 28%, no sharp cut-off; inactive = mostly below about 43%; also: 0% is about no effect
CHX counter: Cycloheximide Counterscreen for Small Molecule Inhibitors of Shiga Toxin; max response, %; AID 2314, 2010; cell reporter, cycloheximide protein synthesis inhibition counterscreen; 300,000 compounds, 12% hits; in the data active = max response mostly above about 13%, no sharp cut-off; inactive = mostly below about 14%; also: read at 38.3 µM for the half of the compounds with a filed dose; 0% is about no effect
Pf growth 96h: Primary qHTS for delayed death inhibitors of the malarial parasite plastid, 96 hour incubation. 320,000 compounds, 6.9% hits. AID 504834, 2011. Potency, µM (doses to about 28.7 µM), for inactives: at the highest dose activity change, negative = inhibition, usual class: inhibitors. P. falciparum luciferase reporter growth, 96 h; also: potency is read from the fitted curve at half-maximal effect; % is scaled to controls: 0 for no effect and ±100 for the full control effect
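Readout is luminescence from an integrated firefly luciferase in P. falciparum. Red cells, 2% hematocrit and 0.05% parasitemia final, were cultured with compound through two parasite generations (96 hours) at 37 C, 5% CO2.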
Giardia FBPA inh: qHTS Assay for Inhibitors of Fructose-1,6-bisphosphate Aldolase from Giardia Lamblia; purified Giardia FBPA; AID 2451, 2010; A8B2U2; 290,000 compounds, 0.71% hits; Potency, µM (titrated, usually from 59.6 µM), without a hit: at the highest dose activity, negative = inhibition, hits mostly inhibitors; also: potency is read from the fitted curve at half-maximal effect; % is scaled to controls: 0 for no effect and ±100 for the full control effect; nearly all actives have a fitted effect of over 55% in size
Target sequence (A8B2U2 whole entry, looked up): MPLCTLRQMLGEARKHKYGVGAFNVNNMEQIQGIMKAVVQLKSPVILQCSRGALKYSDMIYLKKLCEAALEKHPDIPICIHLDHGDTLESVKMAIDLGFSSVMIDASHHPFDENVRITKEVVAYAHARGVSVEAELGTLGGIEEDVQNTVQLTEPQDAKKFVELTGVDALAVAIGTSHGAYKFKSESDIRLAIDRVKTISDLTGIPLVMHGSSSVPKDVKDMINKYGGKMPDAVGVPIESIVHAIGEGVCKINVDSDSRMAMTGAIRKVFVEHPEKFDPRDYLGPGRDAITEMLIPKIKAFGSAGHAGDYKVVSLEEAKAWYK
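40 nM FBPA preincubated 10 min at RT with compound (up to 57.5 uM final), then substrate plus GAPDH/TPI/NAD/arsenate coupling and diaphorase/resazurin added. Fluorescence read after 20 min at RT, 525/598 nm.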
NS1 function inh: qHTS Assay for Inhibitors of Influenza NS1 Protein Function; Potency, µM (series often up to 46.1 µM), without a hit: at the highest dose activity, positive = more growth; 270,000 compounds, 0.4% hits; calls by dose curve; also: potency is read from the fitted curve at half-maximal effect; actives are rising curves; nearly all actives have a fitted effect of over 50% in size
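OD600 was taken as the measure of yeast growth restored by compound in an NS1-expressing S. cerevisiae strain. Cells had been washed out of glucose medium and diluted 1:100 into galactose -URA medium, pH 6.0.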
Pf growth 48h: Primary qHTS for delayed death inhibitors of the malarial parasite plastid, 48 hour incubation; P. falciparum luciferase growth in erythrocytes, 48 h; Potency, µM (top dose mostly 28.7 µM), for inactives: top-dose activity change, negative = inhibition, usual class: inhibitors; 310,000 compounds, 5.9% hits; AID 504832, 2011; also: potency is read from the fitted curve at half-maximal effect; % is scaled to controls: 0 for no effect and ±100 for the full control effect
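Firefly luciferase activity from engineered P. falciparum reports growth; inhibitors lower the luminescent signal. Cultures contained 2% hematocrit erythrocytes at 0.1% final parasitemia.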
* = called active by the depositor; i = inactive; ? = inconclusive; · = no result given; [ ] = dose if it differs, or a comment. Sampled rows, rich in hits. Any-hit rate of the full collection: about 21%. Unless noted, calls follow the shape of the dose curve; as a rule, active = well fitted curve in the direction sought with a large enough effect; inconclusive = small, poorly fitted or top-dose-only effect, or another doubt; inactive = no such curve, though single readings can be large; an effect the other way counts as inactive or inconclusive.

SMILES	Shiga inhibitor	CHX counter	Pf growth 96h	Giardia FBPA inh	NS1 function inh	Pf growth 48h
Cc1ccc([N+](=O)[O-])cc1NC(=O)CCc1ccccc1	-13	11	-6%	3%	·	8%
CS(=O)(=O)N1CCC(C(=O)Nc2ccc(OCc3ccccc3)cc2)CC1	23	0	·	0%	0%	-9%
O=C1c2ccccc2[C@@H]([C@@H]2c3ccccc3C(=O)c3cc(Br)ccc32)c2ccc(Br)cc21	·	·	·	·	-11%	·
CC1Cc2ccccc2N1C(=O)Cn1cnc2c1c(=O)n(C)c(=O)n2C (stereo not drawn)	-11	4	23%	·	21%	12%
COC(=O)C1=C(C(=O)OC)[C@@H]2Nc3ccccc3[C@@]23C[C@@H](C(=O)OC)N(S(=O)(=O)c2c(C)noc2C)C3=N1	·	·	·	2%[12.9 µM]	·	·
O=C(NCCOc1ccccc1)C1CCC(=O)N(CCCN2CCCC2=O)C1 (stereo not drawn)	11	-2	-33%	·	3%	1%
CN(C)C=Nc1ccc2nc3c(cc2c1)[nH]c1ccccc13	74*	39*	-72%	-19%	-5%	?
CC(=O)Nc1cccc(/C(C)=N/Nc2nc3ccccc3s2)c1	113*	39*	33%	-9%	-10%	409%
COc1ccccc1NC(=O)N1CCCC(c2nc3c(nnn3Cc3ccc(C)cc3)c(=O)[nH]2)C1 (stereo not drawn)	-10	-3	-6%	-1%	2%	9.3µM*
COc1ccc([C@@H]2CC=C(C(=O)O)[C@H](c3cccc(Cl)c3)N2S(=O)(=O)c2ccccc2C)cc1	·	·	31%	·	·	?
CC(C)(C)c1ccc(Oc2ccc(NC(=O)c3ccco3)cn2)cc1	27	-3	8.3µM*	-5%	-50%	2.1µM*
COCC1CCCC1OS(N)(=O)=O (stereo not drawn)	-5	-2	8%	18%	-3%	32%
CC(C)c1ccc(NC(=O)[C@H](Cc2c[nH]c3ccccc23)NC(=O)[C@@H]2Cc3ccccc3CN2)cc1	27	24*	?	?	17%	?
COc1ccc(CCNC(=O)Cc2ccc(Cl)cc2)cc1OC	·	2	-10%	3%	9%	-4%
N#C/C(=C\c1c[nH]c2ccccc12)c1nnc2n1CCCCC2	7	3	?	6%	5%	4%
COc1ccc(-c2cc3c(=O)n(CC(=O)NCc4ccc(F)cc4)ncn3n2)cc1	16*	11*	7%	-2%	-1%	142%
COc1ccccc1CCNC(=O)C1CCC(=O)N(Cc2ccccc2OC)C1 (stereo not drawn)	23	15*	2%	·	5%	-5%
COC(=O)c1ccc(N2CCN(c3ccccc3)CC2)nc1	45*	25*	159%	14%	-11%	134%
COc1ccc(CNC(=O)CN(C(=O)c2csnn2)c2ccc(C(C)=O)cc2)cc1	39	10	0%	·	-1%	10µM*
CC(=O)c1ccc(N2CCN(C(=O)CCCn3c(=O)[nH]c4ccsc4c3=O)CC2)cc1	-4	-1	?	-9%	8%	?
Cc1ccccc1C(=O)Nc1sc(C)c(C)c1C(=O)c1ccccc1	-6	-1	?	-5%	9%	?
COc1ccc(S(=O)(=O)N2CCOCC2)cc1NC(=O)CN1C(=O)NC2(CCCC2)C1=O	·	·	5%	·	·	-21%
CC(C)/C=N/Nc1nc(-c2ccc(Br)cc2)cs1	54*	31*	0%	-15%	20%	50%
N#C[C@H]1[C@H](c2ccccc2)[C@](C#N)(C(=O)c2ccccc2)[C@@H]2C=Cc3ccccc3N21	55	42*	-13%	·	32%	?
COc1ccc(-c2cc3c(=O)n(CC(=O)NCc4ccc(C)cc4)ncn3n2)cc1	10	2	92%	16%	-6%	4%
C=CCn1c(O)c(N=NC(=S)Nc2ccccc2F)c2cc(S(=O)(=O)N3CCOCC3)ccc21	-8	1	35%	-5%	·	6.6µM*
CN(C(=O)c1cc(-c2ccccc2)on1)C1CCCCC1	73*	37*	-28%	6%	-2%	180%
CN=C1C=CC(=C(c2ccc(N(C)C)cc2)c2ccc(N(C)C)cc2)C=C1	·	·	1.1µM*	·	·	0.21µM*
C=CCSc1ncccc1C(=O)NCc1ccccc1	-9	-2	12µM*	10%	-24%	18%
